Only some compounds are listed: those with a hit (about 12% of all), similar ones and a draw of the others.
L3MBTL1 block – inhibitors of human L3MBTL1; Q9Y468; AID 485360; AlphaScreen L3MBTL1–H3K9me1 peptide binding; hit rate 0.66% among 230,000; Potency, µM (doses to about 57.1 µM), inactives show at the top dose activity, negative = inhibition, most hits filed as inhibitors; further: on the % scale 0 is the no-effect control and ±100 the full control effect; nearly all actives have a fitted effect of over 60% in size
Target sequence (Q9Y468 whole entry, looked up): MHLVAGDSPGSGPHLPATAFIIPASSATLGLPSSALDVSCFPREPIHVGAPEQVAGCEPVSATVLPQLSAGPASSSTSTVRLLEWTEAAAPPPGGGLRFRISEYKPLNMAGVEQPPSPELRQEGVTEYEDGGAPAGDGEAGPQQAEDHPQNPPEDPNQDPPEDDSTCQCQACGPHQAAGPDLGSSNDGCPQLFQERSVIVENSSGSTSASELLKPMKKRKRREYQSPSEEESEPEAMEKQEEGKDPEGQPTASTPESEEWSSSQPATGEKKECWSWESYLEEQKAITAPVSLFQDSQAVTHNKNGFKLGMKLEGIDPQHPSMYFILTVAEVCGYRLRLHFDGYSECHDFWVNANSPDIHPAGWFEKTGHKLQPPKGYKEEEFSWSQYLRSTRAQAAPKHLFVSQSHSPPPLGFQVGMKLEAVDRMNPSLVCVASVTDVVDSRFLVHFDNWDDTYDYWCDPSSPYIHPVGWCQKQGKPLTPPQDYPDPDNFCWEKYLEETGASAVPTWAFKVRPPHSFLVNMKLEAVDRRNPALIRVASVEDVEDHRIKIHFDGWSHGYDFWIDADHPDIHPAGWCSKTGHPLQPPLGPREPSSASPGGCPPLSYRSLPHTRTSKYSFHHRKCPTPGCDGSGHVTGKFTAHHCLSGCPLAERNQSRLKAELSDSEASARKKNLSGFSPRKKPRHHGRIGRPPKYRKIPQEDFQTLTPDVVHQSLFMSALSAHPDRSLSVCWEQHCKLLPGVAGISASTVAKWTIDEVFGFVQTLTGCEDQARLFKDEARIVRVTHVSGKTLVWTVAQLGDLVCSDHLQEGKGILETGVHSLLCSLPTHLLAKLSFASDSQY
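Displacement of a biotinylated histone H3(1-15) peptide monomethylated at Lys9 (75 nM) from L3MBTL1 (50 nM) was measured by AlphaScreen after a 30 min room-temperature compound incubation; cefsulodin titration served as intraplate control.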
JMJD2A Tudor inh – blocks the human JMJD2A Tudor domain; O75164; AlphaScreen JMJD2A-Tudor / H3K4me3 peptide binding; Potency, µM (series often up to 114 µM), for the others: top-dose activity change, negative = inhibition, hits mostly inhibitors; hit rate 4.4% among 390,000; AID 504339; further: on the % scale 0 is the no-effect control and ±100 the full control effect; nearly all actives have a fitted effect of over 50% in size
Sfp PPTase inh – Sfp phosphopantetheinyl transferase inhibition. Q9F4F7. Biochemical Sfp PPTase activity, qHTS. Potency, µM, for the others: largest response in the series, negative = inhibition, usual class: inhibitors. hit rate 3.5% among 310,000. AID 1490;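 further: the enzyme is Sfp with the accession as filed and its product quenches rhodamine fluorescence; 0% = enzyme reaction without inhibitor and -100% = no enzyme wells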
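Compounds were incubated with enzyme (final 15 nM) for 15 min at room temperature before substrate addition started the reaction. Fluorescence at 525 nm excitation, 598 nm emission was recorded immediately and after 30 minutes.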
G9a block – blocks human histone lysine methyltransferase G9a; Q96KQ7; G9a H3K9 monomethylation, AlphaScreen, 2 h; Potency, µM (highest dose often 102 µM), for inactives: top-dose activity, negative = inhibition, usual class: inhibitors; hit rate 8.8% among 350,000; further: on the % scale 0 is the no-effect control and ±100 the full control effect; nearly all actives have a fitted effect of over 75% in size
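Quantitative HTS format: methyltransferase activity on a biotin-tagged H3K9 peptide is measured by AlphaScreen, using a rabbit anti-monomethyl-H3K9 antibody with streptavidin donor and anti-IgG acceptor beads. Final levels are 20 nM enzyme, 500 nM peptide, 20 uM SAM; 2 h RT.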
HP1b binding inh – blocks HP1-beta chromodomain binding to methylated histone tails. P83916. AlphaScreen HP1-beta / biotin-H3K9me3 peptide binding. Potency, µM (top dose mostly 114 µM), without a hit: top-dose activity change, negative = inhibition, actives largely listed as inhibitors. hit rate 0.56% among 390,000. AID 540317; further: nearly all actives have a fitted effect of over 70% in size
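HP1-beta protein (50 nM final) preincubated 30 min at room temperature with biotinylated H3(1-18)K9me3 peptide (50 nM) in PBS pH 7.4, 0.01% Tween-20, then compound added for 30 min. AlphaScreen streptavidin donor/nickel chelate acceptor beads (10 ug/mL final), 30 min dark, luminescence read.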
BAZ2B inh – blocks human BAZ2B; Q9UIF8; hit rate 4.4% among 360,000; Potency, µM (highest dose often 114 µM), for inactives: at the top dose activity change, negative = inhibition, hits mostly inhibitors; AlphaScreen BAZ2B-H3K14Ac peptide displacement; further: on the % scale 0 is the no-effect control and ±100 the full control effect; nearly all actives have a fitted effect of over 60% in size
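Multi-concentration screen (max 110 uM) measuring displacement of acetylated histone H3 peptide from BAZ2B by AlphaScreen, using 50 nM protein, 50 nM peptide and 10 ug/mL streptavidin donor plus Ni-chelate acceptor beads.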
Starred values were filed as active, the others as inactive; u = inconclusive; x = not tested or not shown; ! = not active in a repeat; [ ] = another dose, or the depositor's remark. The call rests on the fitted dose curve; in most records, active means well fitted curve in the direction sought with a large enough effect; inconclusive means small, poorly fitted or top-dose-only effect, or another doubt; inactive means no such curve, though single readings can be large; an effect the other way counts as inactive or inconclusive. Potency means the concentration at half of the fitted maximal effect.

SMILES | L3MBTL1 block | JMJD2A Tudor inh | Sfp PPTase inh | G9a block | HP1b binding inh | BAZ2B inh
COc1ccc2nc(N(Cc3cccnc3)C(=O)CCc3ccccc3)sc2c1 | x | -29% | x | -8%[59 µM] | 47% | -5%
CSCC[C@H](NC(=O)[C@H](Cc1ccccc1)NC(=O)[C@H](Cc1cnc[nH]1)NC(=O)CNC(=O)[C@@H](NC(=O)[C@H](C)NC(=O)[C@H](Cc1c[nH]c2ccccc12)NC(=O)[C@H](CC(C)C)NC(=O)[C@H](CC(N)=O)NC(=O)CN)[C@@H](C)O)C(N)=O | x | x | -3% | x | x | x
O=CN1CCc2scc[n+]2-c2ccccc21 | 8% | -25% | 32µM* | u | 27% | -6%
O=C(CSc1ccccc1)N1CCc2ccccc21 | x | 19% | 7% | 40%[59 µM] | 55% | 8%
Cc1ccc(NC(=O)CSCc2cc(=O)n3nc(C4CC4)sc3n2)cc1 | x | 32µM* | 9% | 21% | 15% | -20%
Cc1ccc(CN2C(=O)C3CCCN3c3ccc(C#N)cc32)cc1 (stereo unspecified) | 3% | x | 4% | 20µM* | x | -18%
COc1ccc(NC(=O)c2cccc3c(=O)c4c([nH]c23)CCCC4)cc1 | x | -2% | x | -25%[59 µM] | 38% | -15%
CN(C)S(=O)(=O)c1cccc(C(=O)C2=C3SC=C(c4ccccc4)N3CC2)c1 | -3% | -7% | 56µM* | u | 35% | -13%
O=c1cccccc1NN=C1CCCCC1 | x | u | u | x | 20% | u
O=C(CSc1nnnn1-c1ccc(F)cc1)NC1CCCCC1 | -1% | 79µM* | 8% | -13%[12.7 µM] | u | 5%
COc1ccc(C(CC(=O)Nc2cc(OC)c(OC)c(OC)c2)N2Cc3ccccc3C2=O)cc1 (stereo unspecified) | x | -29% | x | -45%[59 µM] | -11% | -30%
CC(C)CC1=C/C(=C/c2ccc(-c3ccccc3)o2)C(=O)O1 | u | u | u | 13µM* | u | 45µM*
CSc1oc(-c2ccccc2)nc1S(=O)(=O)c1ccc(C)cc1 | 3% | -6% | 3% | 56µM* | 72% | -23%
COC(=O)[C@@]1(Cc2ccc(F)cc2)[C@H]2c3cc(C(=O)N(C)C)n(CCc4ccc(OC)c(Br)c4)c3C[C@H]2CN1C(=O)c1ccccc1 | -4% | u | 27% | 25µM* | 1% | u
COc1ccc(C2=CC(c3ccc(C)cc3)n3nnnc3N2)cc1 (stereo unspecified) | 69% | -1% | u | u | 109% | -8%
COc1cc(/C=C(\C#N)c2nc3ccc(C)cc3[nH]2)cc([N+](=O)[O-])c1O | u | 40µM* | 3% | x | 35µM* | 13µM*
COc1cccc(CNCCOCCO)c1OC | 3% | -17% | 14% | 3%[59 µM] | 18% | x
S=C1NC2=C(CCCC2=C2SCCS2)C(c2ccccc2)N1 (stereo unspecified) | u | u | -7% | 10µM* | -16% | u
Cc1ccc(C(=O)C2=C(O)C(=O)N(CCN3CCOCC3)C2c2ccccn2)o1 (stereo unspecified) | 5% | x | -17% | 2.2µM* | x | u
O=C(Nc1ccccc1)Nc1nc(Nc2cc(F)cc(F)c2)nc(NC2CCCC2)n1 | x | -21% | x | x | x | x
Cc1nn(CC(=O)N2CCC(N3CCCCC3)CC2)c(=O)c2c1sc1ccccc12 | x | -7% | 14% | 4% | 7%[57 µM] | -12%[57.1 µM]
CCOC(=O)C1CCCN(C(=O)Cc2ccc(OC)c(OC)c2)C1 (stereo unspecified) | x | -24% | 13% | 20%[59 µM] | 13% | 9%
CCOc1ccc(C2/C(=C(\O)c3c(C)[nH]c(C(=O)OC)c3C)C(=O)C(=O)N2CCN(C)C)cc1 (stereo unspecified) | -1% | 35µM* | -19% | 45µM* | 4% | 0%
Cc1[nH]c(=O)[nH]c1C(=O)CCCCC(=O)OCC(=O)Nc1ccccn1 | 0.71µM* | 0.79µM* | 6% | 1.6µM* | -96% | 0.89µM*
O=C1NC(=Nc2ccc(O)cc2)S/C1=C/c1ccco1 | x | -28% | -1% | u | -15% | -13%
SMILES | L3MBTL1 block | JMJD2A Tudor inh | Sfp PPTase inh | G9a block | HP1b binding inh | BAZ2B inh
CCOC(=O)N1CCc2c(sc(NC(=O)CCS(=O)(=O)c3ccccc3)c2C(N)=O)C1 | x | -19% | -9% | -8% | 17% | -15%
O=C(COC(=O)c1cnccn1)c1ccc([N+](=O)[O-])cc1 | -1% | -15% | 20µM* | 25µM* | 5% | u
COc1ccc(/C=N/N2CCN(C3c4ccccc4-c4ccccc43)CC2)cc1O | u | u | -5% | u | u | 35µM*
C/C(=N/NS(=O)(=O)c1ccc(C)cc1C)c1ccc2c(c1)OCO2 | x | -23% | u | x | 27% | -15%
CC[C@H](C)[C@H](NC(=O)[C@H](Cc1ccccc1)NC(=O)[C@H](CCC(=O)O)NC(=O)[C@H](CCCCN)NC(=O)[C@H](C)NC(=O)[C@H](C)NC(=O)[C@H](CCC(N)=O)NC(=O)CNC(=O)[C@H](CCC(=O)O)NC(=O)[C@H](CC(C)C)NC(=O)[C@H](Cc1ccc(O)cc1)NC(=O)[C@H](CO)NC(=O)[C@H](CO)NC(=O)[C@@H](NC(=O)[C@H](CC(=O)O)NC(=O)[C@H](CO)NC(=O)[C@@H](NC(=O)[C@H](Cc1ccccc1)NC(=O)[C@@H](NC(=O)CNC(=O)[C@H](CCC(=O)O)NC(=O)[C@H](C)NC(=O)[C@@H](N)Cc1cnc[nH]1)[C@@H](C)O)[C@@H](C)O)C(C)C)C(=O)N[C@@H](C)C(=O)N[C@@H](Cc1c[nH]c2ccccc12)C(=O)N[C@@H](CC(C)C)C(=O)N[C@H](C(=O)N[C@@H](CCCCN)C(N)=O)C(C)C | x | x | 3% | x | x | x
Nc1ccc2c(c1)C/C(=C/c1ccco1)C2=O | 28µM* | -33% | -65% | 7.1µM* | -15% | u
COCc1ccc(C(=O)NCC2(N3CCCCC3)CCCCC2)cc1 | x | 13µM* | -23% | u | 5% | 79µM*
O=C(Nc1ccc(F)cc1F)Nc1ccc(F)cc1F | 11% | -3% | 18% | 16% | 22% | -20%
Cc1ccc(NC(=O)CCNC(=O)c2ccc(Br)cc2)cc1S(=O)(=O)N1CCCCCC1 | -3% | -18% | x | 50µM* | 6% | 1%
Cc1sc2c3ccsc3ccc2[n+]1C | x | 25µM* | 3.5µM* | u | -20% | 100µM*
CC1(C)Cc2ccccc2C(CSc2ccccc2C(=O)O)=N1 | -13% | 56µM* | -29% | x | -39% | 50µM*
CCCSc1nc2c([nH]c3ccccc32)c(=O)n1C | x | 0% | x | 15%[59 µM] | 27%[57 µM] | 1%
CC(C)OCCCn1c(=O)c2ccccc2n2c(-c3ccccc3)nnc12 | x | 50µM* | x | u | 5% | 50µM*
COC(=O)C1=C[C@@H](C(=O)OC)C2C3=C(C(=O)[C@@]2(C)NC(=O)c2ccccc2)[C@H](c2ccccc2)[C@@H]2C(=O)N(c4ccccc4)C(=O)[C@@H]2[C@@H]3C1 (stereo partly specified) | x | -21% | 22% | x | 38% | x
O=S(=O)(c1ccc(F)cc1)c1nc(-c2ccco2)oc1Nc1ccc(F)cc1 | -12% | -28% | -2% | 50µM* | 7% | u
O=C(Cn1c(NCCO)nc2ccccc21)c1ccc(F)cc1 | -5% | -1% | 9% | 14% | 37% | -15%
Cc1nnc(N2CCCC(C(=O)NCc3ccc(OC(C)C)cc3)C2)c2nn(-c3ccccc3)c(C)c12 (stereo unspecified) | x | -18% | 89µM* | x | 57% | -8%
Cc1ccc(S(=O)(=O)N2CCC(c3nc(-c4cccs4)nc4ccccc34)CC2)cc1 | x | -8% | x | x | 12% | x
CCOC(=O)c1c(-c2ccc(C)cc2)csc1NC(=O)/C(C#N)=C/c1ccc(O)c(OC)c1 | -13% | -29% | 1% | -18%[59 µM] | -3% | u
CN(C)c1ccc(CNC(=O)C2CCCN(S(=O)(=O)c3ccc4c(c3)oc(=O)n4C)C2)cc1 (stereo unspecified) | x | -10% | x | -5%[59 µM] | 34% | -16%
CCOC(=O)c1c(CN2CCN(c3ccccc3)CC2)oc2ccc(O)cc12 | -12% | u | 4% | 40µM* | -2% | u

High-throughput results deposited in PubChem BioAssay by National Center for Advancing Translational Sciences (NCATS).
